Laboratory results taken from the supplement of paper PMC10849652.
The full data set covers some 7,900 targets. This sample favours those with a hit. About 0.6% of all pairs of compound and target were hits.

What follows are targets tested with c1cn2cc(-c3ccc4cn[nH]c4c3)nc(Nc3ccc(N4CCOCC4)cc3)c2n1 [entospletinib] (assay: log2 fold change, soluble protein after heating vs DMSO (PISA); higher = thermal stabilisation; K562 cells, 10 uM, 30 min; active = over 0.2 and 3.5 SD of the protein, either way, in both replicates (recomputed)).
Procedure, shortened: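 Soluble protein was defined as the supernatant after 21,000xg for 90 min. It came from K562 cells at 2×10^6 cells/mL given 10 μM compound for 30 min, heated in aliquots for 3 min across 48°C-58°C, pooled, and extracted in PBS with 0.5% NP-40 at 4°C, and was quantified by TMTpro 16plex LC-MS/MS with equalised channel sums. Thermal stability against control samples, from duplicates, is reported as log2 fold change.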

Sequence of UniProt Q9BPX6 (Q9BPX6 whole entry, looked up): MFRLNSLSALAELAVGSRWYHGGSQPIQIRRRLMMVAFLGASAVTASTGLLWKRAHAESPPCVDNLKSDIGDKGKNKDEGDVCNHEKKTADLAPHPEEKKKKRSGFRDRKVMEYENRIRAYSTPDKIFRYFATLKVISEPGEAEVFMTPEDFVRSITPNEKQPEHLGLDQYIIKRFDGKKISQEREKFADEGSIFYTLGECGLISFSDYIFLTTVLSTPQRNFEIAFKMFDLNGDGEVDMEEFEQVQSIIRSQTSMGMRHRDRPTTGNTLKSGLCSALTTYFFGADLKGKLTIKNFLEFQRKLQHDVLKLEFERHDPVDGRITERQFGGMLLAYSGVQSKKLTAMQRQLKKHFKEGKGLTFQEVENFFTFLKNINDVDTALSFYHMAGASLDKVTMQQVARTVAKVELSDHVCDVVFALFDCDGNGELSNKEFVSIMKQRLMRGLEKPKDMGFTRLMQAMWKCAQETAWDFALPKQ
Sequence of UniProt Q9UI26 (Q9UI26 whole entry, looked up): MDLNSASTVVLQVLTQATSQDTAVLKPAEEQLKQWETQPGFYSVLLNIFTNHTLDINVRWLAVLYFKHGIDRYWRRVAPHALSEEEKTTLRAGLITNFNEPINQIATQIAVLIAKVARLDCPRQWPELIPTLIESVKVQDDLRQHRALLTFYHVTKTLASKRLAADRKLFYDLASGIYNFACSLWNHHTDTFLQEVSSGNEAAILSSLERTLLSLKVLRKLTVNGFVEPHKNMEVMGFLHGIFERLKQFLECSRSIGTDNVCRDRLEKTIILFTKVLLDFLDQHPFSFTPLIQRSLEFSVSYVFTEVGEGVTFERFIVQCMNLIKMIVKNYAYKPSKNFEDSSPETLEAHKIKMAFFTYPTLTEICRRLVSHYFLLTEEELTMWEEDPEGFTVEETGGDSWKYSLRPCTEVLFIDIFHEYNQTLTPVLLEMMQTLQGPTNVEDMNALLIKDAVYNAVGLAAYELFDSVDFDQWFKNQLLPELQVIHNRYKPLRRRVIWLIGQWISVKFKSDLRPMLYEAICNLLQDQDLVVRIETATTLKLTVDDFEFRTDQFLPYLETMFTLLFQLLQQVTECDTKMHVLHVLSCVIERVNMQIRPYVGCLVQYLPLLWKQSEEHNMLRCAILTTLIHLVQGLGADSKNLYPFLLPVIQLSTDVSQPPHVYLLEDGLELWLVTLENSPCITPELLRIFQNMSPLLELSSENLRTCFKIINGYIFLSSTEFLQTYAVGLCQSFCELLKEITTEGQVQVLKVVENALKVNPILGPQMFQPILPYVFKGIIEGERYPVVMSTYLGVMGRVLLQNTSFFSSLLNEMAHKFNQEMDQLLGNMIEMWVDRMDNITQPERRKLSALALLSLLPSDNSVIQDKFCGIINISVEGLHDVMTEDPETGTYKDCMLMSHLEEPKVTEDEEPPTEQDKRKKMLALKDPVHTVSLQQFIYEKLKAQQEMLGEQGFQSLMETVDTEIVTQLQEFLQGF
Sequence of UniProt O95373 (O95373 whole entry, looked up): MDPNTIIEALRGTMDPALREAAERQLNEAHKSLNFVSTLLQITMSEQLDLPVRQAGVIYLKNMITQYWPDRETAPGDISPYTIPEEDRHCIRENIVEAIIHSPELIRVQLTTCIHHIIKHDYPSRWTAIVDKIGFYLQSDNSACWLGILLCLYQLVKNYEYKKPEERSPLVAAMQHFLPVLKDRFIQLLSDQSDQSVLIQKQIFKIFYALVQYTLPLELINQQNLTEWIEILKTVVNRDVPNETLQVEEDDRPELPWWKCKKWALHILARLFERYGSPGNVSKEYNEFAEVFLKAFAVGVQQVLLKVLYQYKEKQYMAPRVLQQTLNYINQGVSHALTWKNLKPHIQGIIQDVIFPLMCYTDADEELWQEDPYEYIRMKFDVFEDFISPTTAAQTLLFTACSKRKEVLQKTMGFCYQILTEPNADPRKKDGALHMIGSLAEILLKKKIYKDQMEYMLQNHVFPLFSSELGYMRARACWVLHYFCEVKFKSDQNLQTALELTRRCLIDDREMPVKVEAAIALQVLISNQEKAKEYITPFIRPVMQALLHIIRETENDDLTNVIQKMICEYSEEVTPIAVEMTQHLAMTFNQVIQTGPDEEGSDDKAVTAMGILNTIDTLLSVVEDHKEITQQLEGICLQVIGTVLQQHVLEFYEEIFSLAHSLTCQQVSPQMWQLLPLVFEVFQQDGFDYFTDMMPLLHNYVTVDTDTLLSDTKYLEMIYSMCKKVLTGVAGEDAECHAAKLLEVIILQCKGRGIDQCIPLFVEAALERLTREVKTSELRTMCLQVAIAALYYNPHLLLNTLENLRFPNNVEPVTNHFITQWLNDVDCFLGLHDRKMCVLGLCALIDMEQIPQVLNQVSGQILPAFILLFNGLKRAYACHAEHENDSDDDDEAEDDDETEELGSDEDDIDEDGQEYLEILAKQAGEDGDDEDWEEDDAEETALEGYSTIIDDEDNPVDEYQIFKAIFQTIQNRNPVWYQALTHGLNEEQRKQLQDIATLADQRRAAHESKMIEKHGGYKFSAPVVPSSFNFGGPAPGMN
Sequence of UniProt P53778 (P53778 whole entry, looked up): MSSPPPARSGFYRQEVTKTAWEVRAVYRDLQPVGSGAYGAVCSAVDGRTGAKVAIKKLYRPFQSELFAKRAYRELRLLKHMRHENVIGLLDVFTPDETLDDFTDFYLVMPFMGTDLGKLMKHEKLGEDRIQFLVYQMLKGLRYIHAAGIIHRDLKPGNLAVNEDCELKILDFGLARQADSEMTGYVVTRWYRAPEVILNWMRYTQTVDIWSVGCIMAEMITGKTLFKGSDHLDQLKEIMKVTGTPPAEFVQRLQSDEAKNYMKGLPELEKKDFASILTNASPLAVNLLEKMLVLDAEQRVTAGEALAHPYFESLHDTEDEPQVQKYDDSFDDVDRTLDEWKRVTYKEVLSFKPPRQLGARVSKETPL
Sequence of UniProt O95372 (O95372 whole entry, looked up): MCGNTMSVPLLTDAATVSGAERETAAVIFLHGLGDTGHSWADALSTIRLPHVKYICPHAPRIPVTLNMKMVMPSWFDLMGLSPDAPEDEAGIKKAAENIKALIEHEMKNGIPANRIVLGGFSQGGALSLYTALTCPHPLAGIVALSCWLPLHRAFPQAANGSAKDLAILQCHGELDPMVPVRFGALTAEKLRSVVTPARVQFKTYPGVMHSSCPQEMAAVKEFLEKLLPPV
Sequence of UniProt Q14974 (Q14974 whole entry, looked up): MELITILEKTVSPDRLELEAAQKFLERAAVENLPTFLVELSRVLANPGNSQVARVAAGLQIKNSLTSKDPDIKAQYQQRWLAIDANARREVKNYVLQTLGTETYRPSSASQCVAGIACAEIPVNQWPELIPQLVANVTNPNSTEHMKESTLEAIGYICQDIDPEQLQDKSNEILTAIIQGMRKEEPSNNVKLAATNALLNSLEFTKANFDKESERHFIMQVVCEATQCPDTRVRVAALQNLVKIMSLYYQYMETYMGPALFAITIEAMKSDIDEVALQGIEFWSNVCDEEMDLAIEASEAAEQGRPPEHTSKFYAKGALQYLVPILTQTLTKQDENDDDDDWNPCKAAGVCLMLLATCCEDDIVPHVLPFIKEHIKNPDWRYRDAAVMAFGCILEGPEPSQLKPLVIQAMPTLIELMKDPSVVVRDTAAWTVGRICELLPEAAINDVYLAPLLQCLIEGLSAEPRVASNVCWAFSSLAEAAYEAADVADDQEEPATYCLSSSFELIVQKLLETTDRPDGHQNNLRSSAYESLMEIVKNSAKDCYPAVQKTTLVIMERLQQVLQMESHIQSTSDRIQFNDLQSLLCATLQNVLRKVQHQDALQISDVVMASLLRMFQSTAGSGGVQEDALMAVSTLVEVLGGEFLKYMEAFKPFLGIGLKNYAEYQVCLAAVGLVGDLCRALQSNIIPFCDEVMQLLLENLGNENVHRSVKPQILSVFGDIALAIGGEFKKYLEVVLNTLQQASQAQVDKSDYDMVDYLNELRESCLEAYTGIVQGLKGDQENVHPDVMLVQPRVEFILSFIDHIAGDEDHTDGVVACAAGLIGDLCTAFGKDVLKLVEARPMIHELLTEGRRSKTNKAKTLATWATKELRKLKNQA
Sequence of UniProt Q9H1B7 (Q9H1B7 whole entry, looked up): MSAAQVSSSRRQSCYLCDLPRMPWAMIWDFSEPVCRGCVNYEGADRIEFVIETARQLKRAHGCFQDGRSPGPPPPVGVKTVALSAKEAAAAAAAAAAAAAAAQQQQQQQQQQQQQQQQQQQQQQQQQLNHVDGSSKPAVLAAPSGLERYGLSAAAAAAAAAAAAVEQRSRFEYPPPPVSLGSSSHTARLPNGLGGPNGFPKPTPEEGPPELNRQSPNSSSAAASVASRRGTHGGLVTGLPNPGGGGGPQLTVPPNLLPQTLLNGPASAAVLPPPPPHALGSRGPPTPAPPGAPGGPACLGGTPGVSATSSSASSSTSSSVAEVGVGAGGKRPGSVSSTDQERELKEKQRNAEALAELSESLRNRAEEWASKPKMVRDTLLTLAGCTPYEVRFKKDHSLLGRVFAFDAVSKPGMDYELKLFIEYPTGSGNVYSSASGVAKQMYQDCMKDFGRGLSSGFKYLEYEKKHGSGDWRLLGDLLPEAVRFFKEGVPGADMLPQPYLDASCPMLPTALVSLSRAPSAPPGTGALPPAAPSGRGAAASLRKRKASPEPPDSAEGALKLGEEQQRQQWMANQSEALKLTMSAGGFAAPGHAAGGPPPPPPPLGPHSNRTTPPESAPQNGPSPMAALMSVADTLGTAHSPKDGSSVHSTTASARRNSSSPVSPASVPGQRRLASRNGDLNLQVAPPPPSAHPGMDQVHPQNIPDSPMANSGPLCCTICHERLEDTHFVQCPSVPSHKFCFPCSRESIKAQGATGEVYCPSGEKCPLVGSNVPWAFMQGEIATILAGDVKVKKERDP
Sequence of UniProt P14174 (P14174 whole entry, looked up): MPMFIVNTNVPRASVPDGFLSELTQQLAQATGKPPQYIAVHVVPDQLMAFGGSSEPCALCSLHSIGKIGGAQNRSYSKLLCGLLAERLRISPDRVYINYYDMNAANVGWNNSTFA
Sequence of UniProt Q8WV07 (Q8WV07 whole entry, looked up): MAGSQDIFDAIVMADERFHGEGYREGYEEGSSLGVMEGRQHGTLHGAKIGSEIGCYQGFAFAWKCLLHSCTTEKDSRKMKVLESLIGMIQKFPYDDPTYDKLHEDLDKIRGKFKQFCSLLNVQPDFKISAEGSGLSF

log2 fold change, inactive:
IGFBP4 (UniProt P22692) 0.147
LAMP2 (UniProt P13473) 0.023
ITPRIP (UniProt Q8IWB1) -0.005
JMJD6 isoform 3 (UniProt Q6NYC1) 0.006
MAGOHB (UniProt Q96A72) 0.097
KIF13A (UniProt Q9H1H9) 0.066
IGF2R (UniProt P11717) -0.004
MAP2K2 (UniProt P36507) 0.021
MIF (UniProt P14174) 0.111
MICU1 isoform 3 (UniProt Q9BPX6) 0.049
LPCAT3 (UniProt Q6P1A2) 0.012
MELK (UniProt Q14680) 0.025
IPO11 isoform 2 (UniProt Q9UI26) 0.022
KPNB1 (UniProt Q14974) 0.078
LRRFIP1 (UniProt Q32MZ4) 0.004
IPO7 (UniProt O95373) 0.027
MAP2K1 (UniProt Q02750) -0.026
KRAS isoform 2 (UniProt P01116) -0.053
MAPK12 (UniProt P53778) 0.02
LNPEP (UniProt Q9UIQ6) 0.013
LYPLA2 (UniProt O95372) 0.053
IRF2BPL (UniProt Q9H1B7) 0.001
MAP2K7 isoform 4 (UniProt O14733) -0.009
KHDC4 (UniProt Q7Z7F0) -0.051
KEL (UniProt P23276) -0.023
MFGE8 (UniProt Q08431) 0.065
MFSD12 isoform 3 (UniProt Q6NUT3) -0.089
ING5 (UniProt Q8WYH8) -0.058
LEPROT (UniProt O15243) 0.029
MARK2 (UniProt E9PC69) 0.029
LTO1 (UniProt Q8WV07) -0.047
KIF11 (UniProt P52732) 0.058
KHDRBS1 (UniProt Q07666) 0.189
MEPCE (UniProt Q7L2J0) 0.154
